In all, about 96,000 compounds went through this assay and about 20,000 (21%) were called active. A selection follows. Values without a mark were called inactive.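 How the source made its calls: active means CYP2C19 inhibition above a set limit at 5 µM in the primary screen (cut at about 50% in these data); inactive means the rest.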
The compounds below were run against Cytochrome P450 2C19 (Homo sapiens) (UniProt P33261) (assay: blockers of cytochrome P450 2C19 activity – biochemical, luminescence, ADME assay, primary screen (AID 778;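 further: plate controls were negative control wells for no effect and 2.5 mM tranylcypromine positive control for full effect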)). Settings: CYP2C19 Supersomes, luciferin-H EGE luminescence, 30 min; at 5 µM; active compounds read high.
Chain of Cytochrome P450 2C19 (Homo sapiens) (P33261 whole entry, looked up): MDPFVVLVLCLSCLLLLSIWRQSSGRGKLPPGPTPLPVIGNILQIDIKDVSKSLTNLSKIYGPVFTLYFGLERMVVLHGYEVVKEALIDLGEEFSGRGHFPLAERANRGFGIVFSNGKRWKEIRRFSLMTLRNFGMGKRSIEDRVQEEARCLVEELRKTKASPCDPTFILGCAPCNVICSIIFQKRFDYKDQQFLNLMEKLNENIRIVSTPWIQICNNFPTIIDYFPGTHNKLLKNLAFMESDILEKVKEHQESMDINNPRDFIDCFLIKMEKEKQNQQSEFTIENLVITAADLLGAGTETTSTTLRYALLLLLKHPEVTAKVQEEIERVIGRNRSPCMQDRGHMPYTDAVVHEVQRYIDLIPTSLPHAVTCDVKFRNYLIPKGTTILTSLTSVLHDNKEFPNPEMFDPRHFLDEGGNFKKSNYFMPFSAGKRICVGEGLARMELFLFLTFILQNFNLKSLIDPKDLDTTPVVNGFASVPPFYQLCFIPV

Row | Compound | inhibition
1 | Cc1cc(C(F)F)n2nc(C(=O)Nc3ccc(S(=O)(=O)NC45CC6CC(CC(C6)C4)C5)cc3)nc2n1 | 21.2%
2 | Cc1ccccc1NC(=O)NCc1ccco1 | -11.9%
3 | CC1(C)Cc2nc3sc4c(SCC(=O)NC(c5ccccc5)c5ccccc5)ncnc4c3cc2CO1 | 15.3%
4 | CSc1nnc(CNC(=O)c2ccccc2)n1-c1ccc(F)cc1 | -4.4%
5 | COc1ccc(C(=O)CN2C(=O)NC(C)(c3ccc(C)cc3)C2=O)cc1OC (stereo unspecified) | 1.3%
6 | CC1(C)Cc2cccc(OCC(=O)Nc3nccs3)c2O1 | 60.6% (active)
7 | COc1ccccc1CNC(=O)C1CCN(c2nc3ccccc3o2)CC1 | 3.5%
8 | CCn1cc(C(=O)N2CCN(Cc3ccc4c(c3)OCO4)CC2)c2cc(OC)c(OC)cc2c1=O | 29.5%
9 | O=C(NCc1cccs1)c1ccc2c(c1)ncn2C1CCCC1 | 5.6%
10 | COC(=O)c1cc(C(=O)CSc2nc(C)cc(C)n2)ccc1O | 23.3%
11 | CCOc1cc(S(=O)(=O)NC2CC(C)(C)NC(C)(C)C2)ccc1F | -5.3%
12 | Cc1ccc(-c2nc(COC(=O)c3c(C)noc3C)cs2)cc1 | 54% (active)
13 | Cc1ccc2c(c1)C(O)(CC(=O)c1cccnc1)C(=O)N2 (stereo unspecified) | 10.2%
14 | CC(C)(C)n1c(=O)[nH]c2c(c1=O)CCC2 | -16.7%
15 | CCOC(=O)N1CCN(C(=O)c2cn(C)c3ccc(S(=O)(=O)N4CCCC4)cc3c2=O)CC1 | -12.6%
16 | COc1ccc(C(=O)Nc2ccc(S(=O)(=O)NC(C)C)cc2)cc1 | 42.9%
17 | Cc1ccc(-n2ncc3c(N4CCN(c5ccc(F)cc5)CC4)ncnc32)c(C)c1 | -22.2%
18 | N#Cc1cccc(NC(=O)CCC2CCCC2)c1 | 73.6% (active)
19 | CCCCCn1c(SCCC(C)C)nc2c1c(=O)[nH]c(=O)n2C | 8.6%
20 | O=C(OCc1cc2ccccc2[nH]c1=O)c1cccnc1 | 25.1%
21 | O=C(Nc1cccc(-c2nc3ncccc3o2)c1)c1ccco1 | 5.2%
22 | O=C(Cc1cccc2ccccc12)Nc1ccc2oc(-c3ccccc3)nc2c1 | 5.7%

Row | Compound | inhibition
23 | O=C1Cc2ccccc2Sc2ccc(Cl)cc21 | 58.3% (active)
24 | O=C(CN(c1ccc2c(c1)OCCO2)S(=O)(=O)c1ccccc1)Nc1ccc2c(c1)OCO2 | 26.7%
25 | O=C(Nc1ccc(-n2ccnc2P(=O)(O)c2ccccc2)cc1)c1ccccc1Br | 96.9% (active)
26 | CCCC1CC(C)(C(=O)Cn2[nH]c(=O)ccc2=O)OC1=O (stereo unspecified) | 0.3%
27 | CCc1ccc(-c2cc(C(=O)NCc3ccco3)c3ccccc3n2)s1 | 11.6%
28 | O=C(COC(=O)c1ccc2c(c1)OCCO2)NCc1ccccc1 | 6.9%
29 | O=C(NC1CCCCC1)N1CCc2[nH]c3ccccc3c2C1 | 44.1%
30 | c1ccc(-c2cc(-c3nnc4sc(-c5ccccn5)nn34)[nH]n2)cc1 | 10.4%
31 | COc1ccc(NC(=O)c2c(SC)nsc2SC)cc1 | 7.1%
32 | Cc1ccc(Cc2cncc(O)c2)cc1S(=O)(=O)O | 1.6%
33 | COc1ccc(Cl)cc1S(=O)(=O)N1CCN(CC(=O)C(C)(C)C)CC1 | 85.9% (active)
34 | Cn1c(COc2ccc(Cl)cc2)nc2ccccc2c1=O | 62.8% (active)
35 | CCOc1cccc(=O)c2c(C)n(CC3CCCO3)c(C)c12 (stereo unspecified) | 92.1% (active)
36 | CSCC[C@H](NC(=O)NCc1cccs1)C(=O)O | -4.9%
37 | CC(=O)OC(C(=O)NCCc1ccccc1)c1cccnc1 (stereo unspecified) | 0%
38 | CC(=O)NC(Cc1ccc(F)cc1)C(=O)O (stereo unspecified) | -5.1%
39 | CCOC(=O)CSc1nnc(-c2ccco2)n1C | -5.6%
40 | CC1OC2C(OC1C)N(S(C)(=O)=O)CCN2S(C)(=O)=O (stereo unspecified) | -4.8%
41 | O=c1cc(CSc2ccc(Cl)cc2)nc(N2CCOCC2)[nH]1 | 38.8%
42 | CCOc1ccc(-c2nnn(CC(=O)N3CCN(c4ccc(F)cc4)CC3)n2)cc1OCC | 18.2%
43 | c1ccc(CCN2CN=C(Nc3nc4ccccc4o3)NC2)cc1 | 29.5%
44 | CC1=CC(C)(C)NC(=S)N1c1ccccc1 | 58.1% (active)

Row | Compound | inhibition
45 | Cc1cccc(N(CC(=O)N=Nc2c(O)[nH]c3ccccc23)S(C)(=O)=O)c1C | 33.6%
46 | CCCOc1cccc(C(=O)Nc2nnn(CCC)n2)c1 | 57.8% (active)
47 | CC1CCN(C(NC(=O)c2ccco2)C(=O)c2ccccc2)CC1 (stereo unspecified) | 35.9%
48 | O=C(c1cn(-c2ccccc2)nc1-c1cccnc1)N1CCCCC1 | 40.6%
49 | CCN(C(=O)CSc1ncn[nH]1)c1cccc2ccccc12 | 63.2% (active)
50 | O=c1c2ccccc2nc2n1C1(CCCCC1)Cc1ccccc1-2 | 74.3% (active)
51 | O=C(CN1C(=O)c2ccccc2S1(=O)=O)N1CCc2ccccc21 | -7.4%
52 | CCOc1cc(C(=O)N2CCc3cc(OC)c(OC)cc3C2)ccc1OC(F)F | 51.6% (active)
53 | CC(C)c1nc2oc3c(N4CCN(C)CC4)ncnc3c2c2c1CCC2 | 22.2%
54 | CCCCCOC(=O)NCCOC(=O)Nc1ccc(C(=O)OCC)cc1 | 4.4%
55 | COc1ccccc1N1CC(O)=C(c2nc3ccccc3s2)C1=N | 50.8% (active)
56 | CCOc1cccc(/C(O)=C2/C(=O)C(=O)N(CCOC)C2c2ccncc2)c1 (stereo unspecified) | -18.2%
57 | CCN1CCN(C(c2cccnc2)c2cc(Cl)c3cccnc3c2O)CC1 (stereo unspecified) | 17.2%
58 | O=P(O)(CP(=O)(c1ccccc1)c1ccccc1)c1ccccc1O | 22.6%
59 | CCCc1nnc(NC(=O)CN2C(=O)c3ccccc3S2(=O)=O)s1 | -6.6%
60 | CC(Sc1sc(=S)sc1SC(C)C(=O)O)C(=O)O (stereo unspecified) | -1.4%
61 | CN(C(=O)CSc1nnc(N)s1)c1c(N)n(Cc2ccccc2)c(=O)[nH]c1=O | -3.1%
62 | CCC(=O)Nc1ccccc1C(=O)N1CCN(Cc2ccccc2)CC1 | 65% (active)
63 | Clc1ccccc1SCc1nc2ccccc2[nH]1 | 83.2% (active)
64 | CC(C)(C)c1ccc(C(=O)CSc2ncn[nH]2)cc1 | 23%
65 | O=C(CSC1=Nc2ccccc2C2=NC(CC(=O)NCc3ccco3)C(=O)N12)NCc1ccco1 (stereo unspecified) | 10.6%
66 | COc1ccc(CNC(=O)C2CCC(CNc3c(N4CCOCC4)c(=O)c3=O)CC2)cc1 (stereo unspecified) | -12.8%

Row | Compound | inhibition
67 | CCc1nc2ccccc2n(CCOCCOCCn2c(=O)c(CC)nc3ccccc32)c1=O | 24.1%
68 | O=C(COc1ccc2oc3c(c2c1)CCCC3)Nc1ccccn1 | 21.2%
69 | Cc1cccc(NC(=O)c2ccc(OCC(=O)NCc3ccccc3)cc2)c1C | -8%
70 | COc1ccc(CCNC(=O)CCCCn2c(=O)[nH]c3ccccc3c2=O)cc1OC | 16.8%
71 | CCOc1ccccc1-n1c(SCC(=O)N2CCCC2)nnc1-c1ccoc1C | 2%
72 | COc1ccc(-c2c3c(=O)n(C)c(=O)n(C)c3cn2-c2cccc(OC)c2)cc1 | -4%
73 | CCn1c(SCC(=O)Nc2ccc(OC)c(OC)c2)nnc1-c1c[nH]c2ccccc12 | 42.9%
74 | COc1ccc(C(=O)NC(=S)NNC(=O)CCc2ccccc2)cc1 | -0.6%
75 | COCCNC(=O)c1onc(CSc2cccc(C)c2)c1C(=O)O | 39.1%
76 | COC(=O)c1ccc(OC(=O)c2nn(C)cc2Cl)c(OC)c1 | 67.9% (active)
77 | O=C(C1CCN(S(=O)(=O)c2cnc[nH]2)CC1)N1CCN(Cc2ccc3c(c2)OCO3)CC1 | 11.6%
78 | CCOc1ccc(Nc2nc(Cc3nnc(SCC(=O)c4ccc(C)cc4)o3)cs2)cc1 | 46.9%
79 | CCOc1ccc(CCNC(=O)C2CCN(c3ccc(N4CCOCC4)nn3)CC2)cc1OCC | 13.9%
80 | Cc1ccc2c(NC(=O)C3CC3)cccc2n1 | 3.3%
81 | COc1ccc(CCNC(=O)c2ccc3c(c2)NC(=O)C(N2CCOCC2)S3)cc1OC (stereo unspecified) | 43.7%
82 | N#C/C(=C\c1ccccc1)c1n[nH]c(Cn2cncn2)n1 | 23.3%
83 | CC(=NCc1ccco1)c1c(C(F)(F)F)[nH]n(-c2nc3ccccc3s2)c1=O | 28.3%
84 | Cc1cc(SCC(=O)c2ccccc2)nc(SCC(=O)c2ccccc2)n1 | 53.4% (active)
85 | CN(C)C(CNC(=O)CCCOc1ccccc1)c1ccco1 (stereo unspecified) | 84.2% (active)
86 | Cc1ccc(SCC(=O)c2cc(C)c(OC(=S)N(C)C)c(C)c2)cc1 | 66.7% (active)
87 | COC(=O)c1[nH]c2ccc(Br)cc2c1NC(=O)Oc1ccccc1 | 7.3%
88 | O=C(/C=C/Nc1ccccc1OC(F)(F)F)C(F)(F)F | 18%

Row | Compound | inhibition
89 | CCN1C(=O)/C(=C2/Sc3ccccc3N2CCCS(=O)(=O)O)SC1=S | 0%
90 | CCCOC(=O)c1[nH]c2c(c1C)C(=O)CC(c1cccs1)C2 (stereo unspecified) | 39.9%
91 | Cc1ccc2c(c1)c1ncnc(N3CCc4ccccc4C3)c1n2C | 36.1%
92 | Cn1nc(-c2ccc(Cl)cc2)c2cc(C(=O)NCc3ccco3)sc21 | 24.9%
93 | CC1(C)CN=C(N2CCN(c3ncnc4sc5c(c34)CCCC5)CC2)S1 | 32%
94 | CCOC(=O)N1CCN(C(=O)CNC(=O)Cc2ccc(Cl)cc2)CC1 | 5.9%
95 | Cc1noc(C)c1S(=O)(=O)N(CC(=O)NCc1ccc(Cl)cc1)c1ccc2c(c1)OCO2 | 72.8% (active)
96 | CCOC(=O)c1ccc(-n2c(C)nc3c(cnn3-c3ccccc3C)c2=O)cc1 | -20.1%
97 | CCCCNCc1ccc(SC)cc1 | 69.4% (active)
98 | O=C(CCCCn1c(=O)[nH]c2ccccc2c1=O)NCc1ccc2c(c1)OCO2 | 28%
99 | O=C(NCCN1CCOCC1)c1c(F)c(F)c(F)c(F)c1F | -10.6%
100 | O=c1c2ccccc2oc2nc(C3CCCCC3)n(Cc3ccco3)c(=O)c12 | 50.7% (active)
101 | Cn1c(SCC(=O)C(C)(C)C)nnc1-c1ccccn1 | 33.5%
102 | CCOC(=O)c1sc(NC(=O)C(CC)Sc2nccn2C)nc1C (stereo unspecified) | 28%
103 | C=CCn1c(SCCOc2ccc(OC)cc2)nnc1C(NC(=O)c1ccc(OC)cc1)C(C)C (stereo unspecified) | 35.4%
104 | Cn1c(SCC(=O)N2CCOCC2)nnc1-c1ccc(NC(=O)c2ccccc2F)cc1 | 2.8%
105 | O=C(CCCOc1ccccc1)Nc1cccc(C(=O)O)c1 | 1.2%
106 | CCCOc1ccc(Cn2c(O)cc(=O)[nH]c2=O)cc1 | -7.8%

— PubChem BioAssay AID778 (Sanford-Burnham Center for Chemical Genomics, 2007)
